# KCNH2 3.1 inh – KCNH2 3.1 (human) potassium channel inhibition. U2OS KCNH2 3.1, thallium flux FluxOr; hits give low values. activity change, % (tested at about 1.8 µM). 0.95% of 340,000 active. AID 720553;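 active means maximum activity change below -70%; inconclusive means maximum activity change from -70% to -50%; inactive means maximum activity change above -50%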;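 further: thallium influx rate constant from kinetic fluorescence after stimulation buffer; on the % scale 0 is the no-effect control and ±100 the full control effect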
#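 Normalized rate constant (relative to positive and negative DMSO controls) derived from a 2 min kinetic fluorescence read after stimulation; U2OS cells expressing the 3.1 isoform via virus at 1.77 x 10^8 /mL.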
# Rango-impB inh – prevents formation of the Rango-importin beta complex. Q14974. Rango CFP/YFP FRET sensor + importin beta, 45 min. Potency, µM (series often up to 92.2 µM), without a hit: at the top dose inhibition of complex formation. 0.031% of 340,000 active. AID 540263;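 further: potency means the concentration at half of the fitted maximal effect; 0% = DMSO wells and 100% = buffer wells lacking importin beta; nearly all actives have a fitted effect of over 15% in size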
#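 Inhibition scored from the CFP 486 nm/YFP 530 nm FRET ratio 45 min after adding 0.125 microM importin beta to 50 nM Rango biosensor preincubated 5 min with compound (room temperature, PBS with DTT, Tween-20, BSA). No-importin wells as positive control.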
# KCNH2 WT inh – KCNH2 (human, wildtype) channel inhibition. 0.37% of 340,000 active. U2OS, BacMam KCNH2, thallium flux FluxOr; hits give low values. activity change, % at 1.84 µM;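 active means maximum activity change below -70%; inconclusive means maximum activity change between -70% and -50%; inactive means maximum activity change above -50%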; further: on the % scale 0 is the no-effect control and ±100 the full control effect
#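 U2OS cells were transduced with wild-type KCNH2 virus (2.03 x 10^8 / mL) for 4 h at room temperature, then cultured overnight at 37 C. Thallium flux was read with FluxOr dye. Rate constants were normalized to DMSO controls.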
# CCT chaperon mod – modulators of cytosolic chaperonin (CCT/TRiC) activity; purified chaperonin ATPase assay, HTRF ADP detection, 30 min; activity change, % (no concentration beside the values), hits read low; 0.3% of 360,000 active; AID 651819; in the data active means activity change below about -30%; further: on the % scale 0 is the no-effect control and ±100 the full control effect
#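 First, chaperonin was dispensed at 40 nM or 20 nM final depending on batch activity. Next, compounds were pinned at 76 uM and ATP added at 10 uM. After 30 min at 37 °C, ADP detection reagents ran 30 min at ambient temperature.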
# MmCpn inh – blocks the Methanococcus maripaludis chaperonin Mm-Cpn; Potency, µM (titrated, usually from 76.9 µM), inactives show at the top dose activity, negative = inhibition, hits mostly inhibitors; purified Mm-Cpn ATPase, ADP Transcreener TR-FRET; 0.031% of 330,000 active; active means well fitted inhibition curve with a large enough effect; inconclusive means small, poorly fitted or top-dose-only effect; further: potency means the concentration at half of the fitted maximal effect; on the % scale 0 is the no-effect control and ±100 the full control effect; nearly all actives have a fitted effect of over 80% in size
#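 Quantitative HTS used 25 nM Mm-CPN and 10 uM ATP in magnesium/KCl Tris buffer, pH 7.4, with 1 mM DTT. Hydrolysis ran 30 min at 37°C; ADP was read by HTRF.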
# Rango dissoc inh – inhibitors of RanGTP-induced Rango-importin beta complex dissociation; Potency, µM (top dose mostly 46.1 µM), for the others: at the top dose activity change, negative = inhibition; 0.071% of 340,000 active; O95149+P62826; Biochemical FRET Rango-importin beta, RanGTP-induced dissociation; further: potency means the concentration at half of the fitted maximal effect; % of control where 0% means no effect; nearly all actives have a fitted effect of over 45% in size
#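 Rango FRET biosensor (snurportin-1 IBB flanked by N-terminal EYFP and C-terminal CFP10) at 0.1 uM, with 0.25 uM importin beta in PBS, 1mM DTT, 0.02% Tween-20, 0.1% BSA. 0.6 uM Ran, 2mM GTP and 0.2 uM RCC1 were then added for 45 min at room temperature. Inhibition read as loss of FRET rise.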
# Starred values were filed as active, the others as inactive; ? = inconclusive; · = no result shown; [ ] = dose if it differs, or a comment. Compounds with a hit are over-represented: about 1.4% of the library has one in this group of screens. Unless noted, the call rests on the fitted dose curve.
SMILES,KCNH2 3.1 inh,Rango-impB inh,KCNH2 WT inh,CCT chaperon mod,MmCpn inh,Rango dissoc inh
CCCN(CC1CC1)C(=O)CCc1nnc(CCc2c[nH]c3ccccc23)o1,-98*,-3%,5,-1,-6%,-1%
COc1cccc(C=Nc2cc(C)cc(C)c2)c1O,16,0%,1,1,0%,0%
CC(C)OCC(O)CN1CCC(Cc2ccccc2)CC1 (centres undefined),2,-1%,33,1,3%,1%
O=C(c1ccco1)N1CCN(Cc2ccc(Cl)cc2)CC1,31,0%,-10,3,1%,-10%
CN(C)CCCN(C(=O)/C=C/c1cccs1)c1nc2c(F)cccc2s1,-117*,3%,-45,2,2%,-7%
COc1ccc(N(CC(C)C)S(=O)(=O)c2nnc(NC(=O)c3ccco3)s2)cc1,16,-3%,0,1,-2%,-2%
CCOC(=O)N1CCC(Nc2cccc(SC)c2)CC1,-71*,2%,33,-3,-2%,0%
O=C(CN1CCCCCC1)NC(c1ccccc1)c1ccccc1,-82*,1%,17,-2,-22%,14%
O=C(Nc1cnn(C23CC4CC(CC(C4)C2)C3)c1)c1cc(-c2ccccc2)on1,-75*,-8%,-11,-2,1%,-1%
COc1ccc(NC2=Nc3ccccc3N3C2=Nc2c(c(C)nn2-c2ccc(C)cc2)C3c2cccnc2)cc1 (centres undefined),3,?,0,-45*,-1%,-13%
CCOc1ccc(CN(CCO)CCO)cc1[N+](=O)[O-],-76*,5%,9,4,0%,2%
CCCNC(=O)c1ccc(CN2CCOCC2)cc1,16,1%,-5,-1,2%,4%
Cc1n[nH]c(C)c1Sc1ccccc1[N+](=O)[O-],-3,4%,-14,1,1%,29%
C=CCN1C(=O)/C(=C\c2ccc(OC(=O)c3ccco3)c(OC)c2)SC1=S,-4,16%,38,-84*,-1%,-12%
O=C(Cn1cnc2ccccc2c1=O)Nc1ccccc1N1CCOCC1,-11,-5%,-8,-75*,-1%,-25%
COc1cc(N)c(Cl)cc1C(=O)OC(C)C(=O)Nc1cccc(S(=O)(=O)N2CCOCC2)c1 (centres undefined),7,0%,0,-2,2%,14%
CC(C)(C)OC(=O)CNC(=O)c1nc[nH]c1C(=O)N1CCc2ccccc2C1,-71*,0%,7,-2,-1%,10%
CCCc1ccc(OCC(O)CN2CCN(c3ccccn3)CC2)cc1 (centres undefined),-77*,7%,1,-1,-1%,15%
COc1cccc(OC)c1C(=O)Nc1ccc(C(=O)c2ccncc2)cc1,-3,?,0,-1,1%,-12%
c1ccc(COc2ccc(OCCCCN3CCCCC3)cc2)cc1,-97*,-3%,9,2,1%,21%
COc1ccc([C@H]2CN(CCc3ccccc3)C(=O)[C@@H]2CC(=O)Nc2ccccc2)cc1,-6,·,4,-43*,·,·
Cc1cccc(C(=O)NC2CC3CCCC(C2)N3S(=O)(=O)c2ccccc2)c1 (centres undefined),-72*,-2%,?,-6,1%,-3%
Cc1cc(C)c(C#N)c(SCC(=O)NC(C)(C)C)n1,-84*,4%,-13,-1,2%,-4%
Cc1ccc(Cn2cc(CN3CC(N4CCCC4)CS3(=O)=O)nn2)cc1 (centres undefined),·,·,·,0,·,·
COc1cccc(CNCCc2c[nH]c3ccccc23)c1OCc1ccccc1,-20,0%,3,2,0%,-3%
SMILES,KCNH2 3.1 inh,Rango-impB inh,KCNH2 WT inh,CCT chaperon mod,MmCpn inh,Rango dissoc inh
N=c1c2c(-c3ccccc3)c(-c3ccccc3)n(Cc3ccco3)c2ncn1Cc1ccco1,-93*,0%,?,0,0%,-7%
Cc1ccc(C)c(S(=O)(=O)N2CCCOC2CNC(=O)C(=O)NC2CC2)c1 (centres undefined),18,-1%,21,-1,1%,1%
CC(=O)N1CCc2cc(S(=O)(=O)CCC(=O)Nc3c(C)n(C)n(-c4ccccc4)c3=O)ccc21,12,0%,-5,0,-1%,0%
COc1ccc(-c2cc3nc(C)cc(N4CCN(C(=O)c5ccoc5)CC4)n3n2)cc1,10,·,15,-3,·,·
CCCN(CCC)CC(O)COc1ccc2c(c1)OCO2 (centres undefined),-5,-1%,23,0,0%,-4%
COc1ccc(CCNC(=O)c2cccc(S(=O)(=O)NC(C)c3ccccc3)c2)cc1 (centres undefined),16,1%,-13,0,-1%,2%
O=C(NCCCN1CCCC1)c1cc(Sc2ccc(F)cc2)nc2ccccc12,-78*,0%,42,0,-2%,9%
OC(CCCN1CCCCC1)(c1ccccc1)c1ccc(C(F)(F)F)cc1 (centres undefined),-73*,4%,2,0,·,5%
O=C(NC(=O)N1CCN(c2ccc([N+](=O)[O-])cn2)CC1)c1ccccc1F,2,0%,-3,0,-2%,-23%
O=C(CSc1cccc[n+]1[O-])Nc1ccc2c(c1)OCO2,-11,-1%,3,-1,0%,-1%
CCCCNc1c(-c2cccc(-c3ccc(OC)cc3)c2)nc2ccc(C)cn12,-27,?,-36,-35*,-1%,?
COc1cc(CNCCc2c[nH]c3ccccc23)ccc1OCc1ccccc1F,-79*,5%,27,-4,3%,8%
CCCCCCCCNS(=O)(=O)CCNCc1ccccc1OC,1,-4%,-1,1,·,20%
CCCN(CC(=O)Nc1ccccc1C)C(=O)c1ccc2c(c1)S(=O)(=O)N=C1CCCCCN12,-10,0%,-15,-1,0%,-7%
COc1ccccc1C1/C(=C(/O)c2ccc(C)cc2)C(=O)C(=O)N1CC(C)O (centres undefined),5,0%,12,-1,0%,-9%
CN(Cc1ccno1)Cc1cn(Cc2ccccc2)nc1-c1ccc2c(c1)OCO2,-95*,-2%,-14,-2,1%,2%
COc1cc(/C=C2\SC(c3ccccc3)=NC2=O)cc(Cl)c1O,3,?,1,-43*,0%,-41%
O=[S@]1Oc2ccccc2-c2ccccc21,-19,-1%,-7,-71*,·,0%
O=S(=O)(Nc1cc(F)ccc1F)c1cccc2nonc12,6,1%,6,1,0%,-3%

# Compound activity (PubChem BioAssay)
